Assay results as given in PubChem BioAssay AID602197 (NMMLSC, 2012).
The other results are listed elsewhere or left out. Unmarked numbers belong to inactive results. No stated cut-off is given here; in the data, active means response above about 24%; inactive means the rest.

Test: yeast V-ATPase proton pumping modulators, confirmation, S. cerevisiae, pH-sensitive GFP, second cherry-pick (AID 602197);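 further: plate controls were vehicle wells for no effect and positive control wells for full effect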
Conditions: S. cerevisiae pHLuorin cytosolic pH, V-ATPase proton transport; at 10 µM; hits give high values

Row | SMILES | response [%]
1 | Cc1ccccc1N1C(=O)NC(=O)/C(=C\c2cc(C)n(C)c2C)C1=O | 1.24
2 | CC(=O)Nc1ccc(C(=O)C(Cc2ccccc2)N(C)C)cc1 (configuration not stated) | 2.66
